From PubChem BioAssay (NCATS) come the findings set out here.

Test [1] addresses ATP-dependent 6-phosphofructokinase (Trypanosoma brucei brucei) (UniProt O15648). The test can be described thus: qHTS Assay to Find Inhibitors of T. brucei phosphofructokinase: hit validation (AID 492961).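 Note: luminescence reports ADP formed as PFK phosphorylates fructose-6-phosphate with ATP; % is set by controls: 0 for no effect and ±100 for the full control effect.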 In a few lines: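 PFK 1.25 nM, F6P 0.5 mM, ATP 0.1 mM, MgCl2 5 mM, 0.1 M TEA pH 8.0, Tween20 0.01%, BSA 0.1%; 45 min RT. ADP-Glo two-step detection, luminescence. qHTS titration; curve fitting with curve-class categorization.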
In general terms: qHTS replaces the single test concentration by a dilution series.

Test [2] concerns the target Luciferin 4-monooxygenase (Photinus pyralis) (UniProt P08659). In words: Biochemical firefly luciferase enzyme assay for NPC (AID 624030).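 Note: purified P. pyralis luciferase at 10 nM with luciferin and ATP substrate; 0% = DMSO and -100% = full luciferase inhibition by PTC124 control; nearly all actives have a fitted effect of over 70% in size.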 Put shortly: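 Counter-screen for direct inhibition of the luciferase enzyme by approved-drug library compounds, run at 10 nM enzyme in 50 mM Tris acetate (final). Luminescence was read within 5 min of enzyme-buffer addition and normalized to PTC124 versus DMSO (0%).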

The nature of test [3]: S16 Schwann cell PMP22 intronic element beta-lactamase assay (AID 624044; calls by dose curve;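 note: 0% = DMSO and -100% = potassium clavulanate positive control; nearly all actives have a fitted effect of over 15% in size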). The note with it: S16 rat Schwann cells, PMP22 element beta-lactamase FRET, 24 h; ratio activity, negative = inhibition: at 38.3 µM (top of the series). Put shortly:
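Rat S16 Schwann cells with beta-Lac driven by a PMP22 intronic element, compound-treated 24 h at 37 °C. LiveBLAzer FRET B/G read: 460 nm normalized to potassium clavulanate vs DMSO; 535 nm FRET as viability; concentration-effect curves classified.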

Test [4] in a line: qHTS profiling for inhibitors of Plasmodium falciparum proliferation (AID 504749).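 For activity, negative = inhibition: 0% = DMSO vehicle and full inhibition = artemisinin control.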 For all read-outs here: nearly all actives have a fitted effect of over 60% in size. Note: potency is the fitted concentration of half-maximal effect. The note with it: P. falciparum in erythrocytes, SYBR Green DNA, 72 h; for activity, negative = inhibition: at 28.7 µM (top of the series). In a few lines:
(§1)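 P. falciparum-infected erythrocytes (0.3% parasitemia, 2.5% hematocrit final) were exposed to compounds for 72 h at 37 C in 5% CO2, then lysed with SYBR Green buffer overnight at room temperature; parasite DNA fluorescence was normalized to artemisinin and DMSO controls.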

Another test relates to CP185. The description is as above. The conditions noted are these: P. falciparum in erythrocytes, SYBR Green DNA, 72 h; series mostly up to 28.7 µM. Put shortly:
as §1

In another test the test system is CP192. The description is as above. The conditions noted are these: P. falciparum in erythrocytes, SYBR Green DNA, 72 h; series mostly up to 28.7 µM. Put shortly: as §1
The next test has as its system CP211. The description is as above. The note with it: P. falciparum in erythrocytes, SYBR Green DNA, 72 h; series mostly up to 28.7 µM. In a few lines:
as §1

Another test relates to CP238. The description is as above. The note with it: P. falciparum in erythrocytes, SYBR Green DNA, 72 h; series mostly up to 28.7 µM. In a few lines: as §1
The next test deals with CP262. Described as above. The conditions noted are these: P. falciparum in erythrocytes, SYBR Green DNA, 72 h; series mostly up to 28.7 µM. In a few lines:
as §1

For another test, the system named is CP269. The description is as above. The conditions noted are these: P. falciparum in erythrocytes, SYBR Green DNA, 72 h; series mostly up to 28.7 µM. In a few lines:
as §1

A further test concerns CP286. Described as above. The note with it: P. falciparum in erythrocytes, SYBR Green DNA, 72 h; series mostly up to 28.7 µM. In a few lines:
as §1

In the next test the test system is CP305. The description is as above. The note with it: P. falciparum in erythrocytes, SYBR Green DNA, 72 h; series mostly up to 28.7 µM. Put shortly: as §1
The test system of a further test is CP315. Described as above. The note with it: P. falciparum in erythrocytes, SYBR Green DNA, 72 h; series mostly up to 28.7 µM. Put shortly: as §1
Another test has as its system CP325. The test is described as above. The note with it: P. falciparum in erythrocytes, SYBR Green DNA, 72 h; series mostly up to 28.7 µM. Put shortly: as §1
The subject of a further test is FAB9. The test is described as above. The note with it: P. falciparum in erythrocytes, SYBR Green DNA, 72 h; series mostly up to 28.7 µM. Put shortly: as §1
Another test concerns HB3. The description is as above. The note with it: P. falciparum in erythrocytes, SYBR Green DNA, 72 h; series mostly up to 28.7 µM. Put shortly: as §1
Another test concerns JCK. The test is described as above. The conditions noted are these: P. falciparum in erythrocytes, SYBR Green DNA, 72 h; series mostly up to 28.7 µM. Put shortly:
as §1

For a further test, the system named is N140. Described as above. The note with it: P. falciparum in erythrocytes, SYBR Green DNA, 72 h; series mostly up to 28.7 µM. In a few lines:
as §1

The subject of the next test is PC49. The test is described as above. The conditions noted are these: P. falciparum in erythrocytes, SYBR Green DNA, 72 h; series mostly up to 28.7 µM. In a few lines:
as §1

The test system of a further test is Dd2. Described as above. The conditions noted are these: P. falciparum in erythrocytes, SYBR Green DNA, 72 h; series mostly up to 28.7 µM. In a few lines: as §1

“And” between values parts separate entries of the source, which are not always exact repeats. Identical values can stand only once. Results filed as inconclusive are left out. Unmarked numbers belong to inactive results. The source made the active and inactive calls. Unless noted, calls come from the whole dose curve; as a rule, active = well fitted curve in the direction sought with a large enough effect; inconclusive = small, poorly fitted or top-dose-only effect, or another doubt; inactive = no such curve, though single readings can be large; an effect the other way counts as inactive or inconclusive.

Sequence of ATP-dependent 6-phosphofructokinase (Trypanosoma brucei brucei) (O15648 whole entry, looked up): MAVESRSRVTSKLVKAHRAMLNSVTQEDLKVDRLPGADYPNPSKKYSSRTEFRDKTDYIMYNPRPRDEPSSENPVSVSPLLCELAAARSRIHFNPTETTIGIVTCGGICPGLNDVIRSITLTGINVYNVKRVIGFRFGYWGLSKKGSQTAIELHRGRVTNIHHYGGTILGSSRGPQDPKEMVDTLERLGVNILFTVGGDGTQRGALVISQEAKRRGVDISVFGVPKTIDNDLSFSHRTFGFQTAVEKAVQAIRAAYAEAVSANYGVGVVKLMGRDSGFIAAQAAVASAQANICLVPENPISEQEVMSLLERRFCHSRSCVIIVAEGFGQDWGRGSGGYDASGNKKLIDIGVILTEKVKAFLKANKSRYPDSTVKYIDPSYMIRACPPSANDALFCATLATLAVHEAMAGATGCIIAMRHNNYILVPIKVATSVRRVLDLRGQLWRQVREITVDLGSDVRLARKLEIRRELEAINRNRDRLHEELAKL
Sequence of Luciferin 4-monooxygenase (Photinus pyralis) (P08659 whole entry, looked up): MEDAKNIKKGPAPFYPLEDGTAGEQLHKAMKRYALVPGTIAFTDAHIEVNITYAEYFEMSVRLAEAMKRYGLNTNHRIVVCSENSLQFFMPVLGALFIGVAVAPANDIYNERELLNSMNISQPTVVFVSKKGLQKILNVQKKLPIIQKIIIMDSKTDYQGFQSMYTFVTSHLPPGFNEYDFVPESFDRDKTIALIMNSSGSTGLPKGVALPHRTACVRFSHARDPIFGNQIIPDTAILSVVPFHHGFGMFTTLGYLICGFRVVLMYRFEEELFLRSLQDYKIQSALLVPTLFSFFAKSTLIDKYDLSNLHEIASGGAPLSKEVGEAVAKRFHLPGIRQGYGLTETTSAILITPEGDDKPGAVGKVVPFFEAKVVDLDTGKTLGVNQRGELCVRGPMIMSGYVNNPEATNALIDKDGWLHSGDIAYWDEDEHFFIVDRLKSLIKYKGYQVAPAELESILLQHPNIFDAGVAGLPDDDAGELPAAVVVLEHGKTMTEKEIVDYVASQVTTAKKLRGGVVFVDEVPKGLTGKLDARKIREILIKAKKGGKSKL

`CCCCC(=O)O[C@]1(C(=O)CO)CCC2C3CCC4=CC(=O)CCC4(C)C3C(O)CC21C` (stereo partly specified): the Potency result (in [1]; in test [2]; in the test with CP185; in the test with CP192; in the test on CP211; with CP238) was “inactive” throughout. Besides, the Potency result in the test with CP262, in the test on CP269, with CP286, with CP305, with CP315 and with CP325 was “inactive” each time. In addition, the Potency result with FAB9, with HB3, with JCK, in the test on N140 and with PC49 was “inactive” each time. Further, in [3], the ratio activity, negative = inhibition is -11.9% (active). In addition, the activity, negative = inhibition is -2.08% in test [4] (parasite line A) and -4.71% in test [4] (parasite line B).

As for `COc1ccc(S(=O)(=O)N2c3ccc(Cl)cc3[C@](O)(c3ccccc3Cl)[C@@H]2C(=O)N2CCC[C@H]2C(N)=O)cc1OC`, the Potency result (in [1]; in test [2]; in test [3]; in the test with CP185; in the test with CP192; in the test on CP211) was “inactive” throughout. The Potency result with CP238, with CP262, in the test with CP269, with CP286, in the test with CP305 and in the test on CP315 was “inactive” in each case. Also, the Potency entry in the test on CP325, with Dd2, in the test with FAB9, in the test on HB3, in the test with JCK and in the test on PC49 was “inactive” throughout. For the same compound, the activity, negative = inhibition in [4] (parasite line A) is -28.5%; in test [4] (parasite line B) it was -6.86%.

Consider `C/C(=C(/CCO)SS/C(CCO)=C(\C)N(C=O)Cc1cnc(C)nc1N)N(C=O)Cc1cnc(C)nc1N`, for which the Potency result (in test [1]; in [2]; in test [3]; in the test with CP185; in the test with CP192; in the test on CP211) was “inactive” each time. Besides, the Potency result in the test on CP238, in the test on CP262, in the test on CP269, in the test with CP286, in the test on CP305 and with CP315 was “inactive” throughout. The Potency entry with CP325, in the test with Dd2, in the test on FAB9, in the test on HB3, with JCK and in the test with N140 was “inactive” in each case. In the test with PC49, the Potency result was “inactive”. Also, the activity, negative = inhibition is -6.53% in test [4] (parasite line A) and -3.11% in test [4] (parasite line B).

On to `CCC(=O)O[C@]1(C(=O)CCl)[C@@H](C)CC2C3C[C@H](F)C4=CC(=O)C=CC4(C)[C@@]3(F)C(O)CC21C` (stereo partly specified), for which the Potency entry (in [1]; in test [2]; in test [3]; in the test on FAB9) was “inactive” each time. Besides, the Potency in test [4] (parasite line A) is 12.6 µM (active); in [4] (parasite line B), 11.2 µM (active); in the test with CP185, 11.2 µM (active); with CP211 it was 9.53 µM (active); with CP238, 8.91 µM (active); with CP262, 9.53 µM (active). The Potency is 12 µM (active) with CP269; 10 µM (active) with CP286; 12 µM (active) in the test on CP305; 16.9 µM (active) in the test on CP325; 7.94 µM (active) in the test with Dd2; 12.6 µM (active) in the test with HB3. The Potency with N140 is 6.31 µM (active).

With `CNC1=CN(O)C(c2ccccc2)=c2cc(Cl)ccc2=N1`, the Potency result (in test [1]; in test [2]; in [3]; in the test on CP238; in the test on CP262; in the test on Dd2) was “inactive” each time. Further, the Potency entry in the test on HB3, in the test on JCK and in the test on PC49 was “inactive” throughout. For the same compound, the Potency in test [4] (parasite line A) is 3.55 µM (active); in [4] (parasite line B) it was 2.24 µM (active) and 11.2 µM (active); in the test with CP192, 4.26 µM (active); with CP211, 4.26 µM (active); with CP269, 3.79 µM (active); in the test with CP286, 4.47 µM (active). Moreover, the Potency with CP305 was 1.69 µM (active); with CP315, 1.9 µM (active); in the test with FAB9, 2.51 µM (active).
